# Most compounds without a hit are left out; they make up all but 9.3% or so of the library.
# ELG1 genotoxic – qHTS screen for small molecules that induce genotoxicity in human embryonic kidney (HEK293T) cells expressing luciferase-tagged ELG1; hit rate 1.3% among 330,000; Potency, µM (highest dose often 46 µM), for inactives: at the highest dose activity change, positive = activation, hits mostly activators; HEK293T ELG1-luciferase reporter, luminescence, 16 h; AID 504466, 2011; note: % of control where 0% means no effect; nearly all actives have a fitted effect of over 60% in size
#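 Genotoxicity was scored as increased ELG1-luciferase reporter signal, measured by ONE-Glo luminescence (30 min, room temperature). Compound or vehicle exposure of the HEK293T reporter cells lasted 16 hr at 37°C.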
# Rab9 prom act – qHTS Assay for Rab9 Promoter Activators; Huh7 Rab9 promoter-luciferase reporter, luminescence, 24 h; Potency, µM (top dose mostly 9.22 µM), for inactives: at the highest dose activation, negative = inhibition, actives largely listed as activators; hit rate 2.8% among 320,000; note: % of control where 0% means no effect; nearly all actives have a fitted effect of over 60% in size
#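 Cell-based reporter: Huh7 stable for Rab9 promoter-driven luciferase, plated in reduced-serum medium with 10% FBS at 1500 cells/well, compound-treated 24 h at 37 °C, luminescence read after 10 min reagent.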
# SMN2 splice up – qHTS Assay for Enhancers of SMN2 Splice Variant Expression; AID 1458, 2008; Potency, µM (highest dose often 46.1 µM), for inactives: at the highest dose activity change, positive = activation, most hits filed as activators; hit rate 2.8% among 210,000; HEK293 SMN2-luciferase splicing reporter, luminescence, 30-36 h; note: % of control where 0% means no effect; nearly all actives have a fitted effect of over 55% in size
#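 HEK293 cells carry an SMN2 […]–luciferase reporter in which exon 7 inclusion puts luciferase in frame. Cells were plated 10-12 h before compound addition, then incubated 30-36 h at 37C. ONE-Glo luminescence was read; sodium butyrate at 4.5 mM final served as control.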
# ELG1 repair inh – qHTS screen for small molecules that inhibit ELG1-dependent DNA repair in human embryonic kidney (HEK293T) cells expressing luciferase-tagged ELG1 | Potency, µM (doses to about 46.1 µM), for inactives: at the highest dose activity change, negative = inhibition, most hits filed as inhibitors | AID 504467, 2011 | hit rate 2.3% among 330,000 | HEK293T ELG1-luciferase reporter, luminescence, 16 h; DNA damage induced by 5-fluorouridine; note: % is set by controls: 0 for no effect and ±100 for the full control effect; nearly all actives have a fitted effect of over 55% in size
#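 Step one: seed 2,000 cells per well. Step two: pin-transfer compound or DMSO alongside 5-fluorouridine. Step three: incubate 16 hr, 37 °C, 5% CO2. Step four: add ONE-Glo, wait 30 min, read luminescence.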
# FLuc counter – qHTS profiling assay for firefly luciferase inhibitor/activator using purifed enzyme and Km concentrations of substrates (counterscreen for miR-21 project); Luciferin 4-monooxygenase (Photinus pyralis), P08659; purified FLuc, Km substrates, luminescence inhibition; Potency, µM (top dose mostly 57.5 µM), for inactives: top-dose activity change, negative = inhibition, actives largely listed as inhibitors; hit rate 6.9% among 360,000;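 note: plate controls were vehicle for no effect and reference inhibitor for full effect; nearly all actives have a fitted effect of over 55% in size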
# Target sequence (P08659 whole entry, looked up): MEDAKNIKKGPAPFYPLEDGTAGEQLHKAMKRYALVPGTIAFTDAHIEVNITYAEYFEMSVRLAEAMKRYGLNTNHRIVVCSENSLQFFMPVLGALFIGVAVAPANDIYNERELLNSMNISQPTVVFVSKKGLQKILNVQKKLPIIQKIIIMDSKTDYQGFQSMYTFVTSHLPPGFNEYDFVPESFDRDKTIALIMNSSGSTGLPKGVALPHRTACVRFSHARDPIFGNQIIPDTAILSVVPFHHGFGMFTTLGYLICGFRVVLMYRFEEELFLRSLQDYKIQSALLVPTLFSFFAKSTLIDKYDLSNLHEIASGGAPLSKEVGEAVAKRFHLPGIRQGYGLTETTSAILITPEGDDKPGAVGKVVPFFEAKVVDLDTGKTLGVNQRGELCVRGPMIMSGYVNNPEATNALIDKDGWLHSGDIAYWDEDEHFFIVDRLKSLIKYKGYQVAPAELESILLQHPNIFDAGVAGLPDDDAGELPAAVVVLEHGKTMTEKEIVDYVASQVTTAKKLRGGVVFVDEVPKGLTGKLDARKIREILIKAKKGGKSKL
#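 Purified P. pyralis luciferase (10nM final) with 10uM D-luciferin and 10uM ATP (Km levels) in 50mM Tris acetate pH 7.5, 10mM Mg acetate, 0.01% Tween-20, 0.05% BSA; qHTS 6-point titration, ~60 µM downward; luminescence read.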
# NPC1 prom act – qHTS Assay for NPC1 Promoter Activators. Huh7 NPC1 promoter luciferase reporter, 24 h. Potency, µM (doses to about 9.22 µM), for the others: at the highest dose activation, actives largely listed as activators. hit rate 2.4% among 320,000. AID 485313, 2010; note: % of control where 0% means no effect; nearly all actives have a fitted effect of over 60% in size
#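 In 1536-well qHTS, Huh7 cells harboring an NPC1 promoter–luciferase construct received compound for 24 h; activation was quantified by luminescence following luciferase reagent addition.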
# Numbers without * were called inactive; ? = inconclusive; . = not tested or not shown; [ ] = dose if it differs, or a comment. Calls come from the whole dose curve; as a rule, active = well fitted curve in the direction sought with a large enough effect; inconclusive = small, poorly fitted or top-dose-only effect, or another doubt; inactive = no such curve, though single readings can be large; an effect the other way counts as inactive or inconclusive. Potency is the fitted concentration of half-maximal effect.
SMILES,ELG1 genotoxic,Rab9 prom act,SMN2 splice up,ELG1 repair inh,FLuc counter,NPC1 prom act
Cc1ccc(C)c2nc3sc(C(=O)N4CCOCC4)c(N)c3cc12,?,?,.,?,?,15%
Cc1ccc(C(=O)Nc2ccc(C(=O)N/N=C/c3c[nH]c4ccccc34)cc2)cc1,3%,2%,10%,?,?,11%
Cc1ccc2c(c1)NC(=O)c1cccnc1N2,?,?,11µM*,?,12µM*,3.2µM*
CCn1ncc(CN2CCCC(C(=O)Nc3cccc(-c4cc5ccccc5[nH]4)c3)C2)c1C (centres undefined),-10%,8%,.,-8%,-10%,-3%
Cc1ccc(Nc2nc(N)nc(CN3CCCCCC3)n2)c(C)c1,-1%,-4%,-7%,-16%,0%,-1%
COCCCNC(=O)CC(NS(=O)(=O)c1ccc(F)cc1)c1ccc(OC)cc1 (centres undefined),0%,-12%,8%,-2%,0%,2%
CCOc1cc(C(=O)NC(=S)Nc2ccc(Cl)c(C(=O)O)c2)cc(OCC)c1OCC,1%,1%,.,14%,-1%,-13%
CNC(=S)N/N=C/c1ccc2c(c1)OCCO2,?,25%,2%,?,?,9%
Cc1ccc(NC(=O)c2cc(N3C(=O)C=CC3=O)ccc2N2CCOCC2)cc1Cl,7%,-18%,-38%,12%,?,-9%
O=C(NNc1c2ccccc2nc2ccccc12)c1ccccc1O,-7%,-2%,-15%,?,?,5%
CC1(c2ccc(OC(F)F)cc2)NC(=O)N(CC(=O)N2c3ccccc3NC(=O)C2(C)C)C1=O (centres undefined),-3%,-2%,.,-26%,-4%,-8%
COc1ccc(C(=O)COC(=O)c2ccn(C)n2)cc1,?,?,.,?,17µM*,3.5µM*
Cc1ccc(N=Cc2nc(-c3ccco3)oc2O)cc1,?,8%,12%,?,4.3µM*,1%
O=C(CSc1nnc(-c2ccco2)o1)c1ccccc1Cl,15%,?,22%,?,27µM*,17%
COc1ccccc1NC(=O)Nc1cc(F)ccc1F,3%,2%,6%,-3%,24µM*,11%
COc1ccccc1OCCNC(=O)c1ccc(Br)cc1,?,0%[1.84 µM],.,?,24µM*,?
Cc1nc(C)c(-c2ccccc2)c(=O)[nH]1,0%,5%,.,1%,6%,-2%
COc1c(C)cc(Br)cc1C(=O)NC(=S)Nc1ccc(Cl)c(C(=O)O)c1,10%,20%,.,14%,24µM*,15%
COc1ccc(C)cc1NC(=O)Nc1ccc2c(c1)CCC2,3%,0%,.,9%,9.5µM*,2%
COc1cccc(C(c2sc3nc(C)nn3c2O)N2CCN(c3ccccc3F)CC2)c1 (centres undefined),-6%,-3%,16%,-8%,0%,-4%
Cc1cc(C)n2ncc(/C(N)=N/OC(=O)Nc3ccccc3)c2n1,-8%,0%,.,?,27µM*,-1%
CCOC(=O)N1CCN(C(=O)Cn2cc3c(n2)CCCC3)CC1,1%,-2%,17%,23%,-1%,-5%
O=C(CN1CCN(S(=O)(=O)c2ccc(F)cc2)CC1)Nc1cc(C(F)(F)F)ccc1Cl,-11%,3%,-16%,26µM*,0%,-6%
NCCSc1nc(-c2ccccc2)c(-c2ccccc2)o1,.,.,-12%[9.22 µM],.,.,.
CC(C)Sc1nc(SCC(=O)O)c2c3c(sc2n1)COC(C)(C)C3,?,?,.,?,13µM*,?
SMILES,ELG1 genotoxic,Rab9 prom act,SMN2 splice up,ELG1 repair inh,FLuc counter,NPC1 prom act
CCCOc1ccc(CCCN=C(N)N)cc1Cl,6%,-28%,.,13µM*,0%,-22%
COc1ccc(-c2nc(Cn3c(SCc4ccccc4F)nc4cccnc43)c(C)o2)cc1,.,.,.,.,13µM*,.
O=C(Nc1cccnc1)c1cnn2cccnc12,5%,9%,31%,25%,4%[2.3 µM],4%
CCOC(=O)C1CCCN(C(=O)c2cc(-c3ccc(F)cc3)nc3ccccc23)C1 (centres undefined),-9%,-5%,24%,-14%,15µM*,-2%
COc1ccc(CNC(=O)C(C)N2C(=O)NC(c3ccccc3)(c3ccccc3)C2=O)cc1 (centres undefined),-1%,-6%,.,-11%,.,1%
O=C(O)c1ccc(/C=N/NC(=O)c2cc3ccccc3cc2O)cc1,0%,.,.,-10%,.,.
CC(C)OC(=O)CC(=O)CSc1nc2c(cc1C#N)CCC2,1%,3%,-19%,?,19µM*,-5%
COc1ccc(NC(=O)CSc2n[nH]c(N)n2)cc1OC,3%,-4%,2%,2%,-2%,-1%
CSc1nnc(NC(=O)c2ccc3c(c2)OCO3)s1,0.26µM*,0.11µM*,.,?,0.48µM*,0.22µM*
COc1cccc(NC(=O)N2CCN(c3cccc(C)c3C)CC2)c1,?,3%,2%,18%,15µM*,18%
CCOC(=O)C1(Cc2ccc(Cl)cc2)CCN(Cc2cn(CC)nc2C)CC1,-9%,0%,.,?,0%,1%
Cc1ccc2c(c1)COc1c3ccc(C(=O)NCC4CC4)cc3nn1-2,9%,?,.,?,5.4µM*,1.3µM*
Cc1ccc(C=Nc2ccc(N(C)C)cc2)o1,21µM*,8%,-7%,?,0.27µM*,7%
Cc1ccnc(N2CCCC(C(=O)Nc3ccc(C)c(C)c3)C2)n1 (centres undefined),-18%,-1%,.,-22%,1%,3%
Fc1ccc(OCc2nc3ccccc3s2)cc1,2.3µM*,3.2µM*,11µM*,?,2.4µM*,1.4µM*
COc1cccc2cc(-c3nnc(-c4ccc(Cl)cc4)o3)c(=O)oc12,.,.,0%,.,1.7µM*,.
COc1ccc(C(=O)Nc2cccc(OCc3cc(=O)n4c5c(sc4n3)CCCC5)c2)cc1,.,.,0%,.,?,.
Cc1ccnc2c1ccc1ccccc12,2%,13%,.,21%,17µM*,-6%
O=C(Nc1ccc2c(c1)OCO2)Nc1ccc2c(c1)OCO2,?,1.8µM*,7.9µM*,?,?,1.4µM*
